From PubChem BioAssay (Tox21)
Records with an inconclusive call do not appear. Unmarked numbers belong to inactive results. Active and inactive are the calls of the source. Calls follow the shape of the dose curve; as a rule, active = well fitted cell-killing curve with a large enough effect in the repeat runs; inconclusive = weak or mixed curves, or effect the other way; inactive = flat fitted curve, though single readings scatter.

Test: Nuclear factor erythroid 2-related factor 2/antioxidant responsive element (Nrf2/ARE) small molecule agonists: qHTS cell viability counter screen in human keratinocytes (AID 1919968); also: nearly all actives have a fitted effect of over 55% in size
Conditions: KeratinoSens HaCaT ARE cells viability, CellTiter-Fluor, 24 h; series mostly up to 92.4 µM; activity change, negative = cytotoxicity: at the top concentration
Source text: U.S. Tox21 Program National Center for Advancing Translational Sciences [NCATS] Division of Preclinical Innovation [DPI] U.S. Environmental Protection Agency [EPA] National Institutes of Environmental Health Sciences [NIEHS] National Toxicology Program [NTP] U.S. Food and Drug Administration [FDA] Tox21 Assay Overview: Oxidative stress has been implicated in the pathogenesis of a variety of diseases ranging from cancer to neurodegeneration. The antioxidant response element (ARE) signaling pathway plays an important role in the amelioration of oxidative stress. The KeratinoSens (Givaudan, Switzerland) is an in vitro test method which quantifies luciferase induction as a measure of activation of Keap1-Nrf2-antioxidationt/electrophile response element (ARE) dependant pathway in HaCaT human keratinocytes stably transfected with a selectable plasmid. The KeratinoSens assay is a cell-based assay with a reporter cell line to detect potential skin sensitizers by their ability to induce the Nrf2/ARE-response. The activation of the report gene under culture conditions can be detected by ONE-Glo Luciferase Assay System (Promega, Madison, WI). This cell line has been used to screen the Tox21 10K compound library to identify agonists that induce oxidative stress. The cytotoxicity of the Tox21 compound library against the KS-ARE cell line was tested in parallel by measuring the cell viability using CellTiter- Fluor assay system (Promega, Madison, WI) in the same wells.
Tox21 Assay Protocol Summary: HaCaT derived cell line KeratinoSens were dispensed at 1,500 cells/5uL/well in 1536-well white wall/solid bottom plates using a Multidrop Combi (ThermoFisher Scientific, Waltham, MA) dispenser. After the assay plates were incubated at 37 C/5% CO2 for 5 h, 23 nL of compounds dissolved in DMSO, positive controls or DMSO only was transferred to the assay plate by a pintool workstation (Kalypsys, San Diego, CA). The plates were incubated at 37 C/5% CO2 for 23 h, followed by addition of 1uL/well of CellTiter-Fluor reagent into the assay plates using a Flying Reagent Dispenser (Aurora Discovery, San Diego, CA) for cell viability readout that measures cytotoxicity. After 1 h incubation at 37 C/5% CO2 the fluorescence intensity was measured using a ViewLux (PerkinElmer, Shelton, CT) plate reader.
% is scaled to controls: 0 for no effect and ±100 for the full control effect; potency is read from the fitted curve at half-maximal effect.

Structure (SMILES)	activity change, negative = cytotoxicity	Potency
O=C(Nc1ccc(Cl)c(Cl)c1)C1CC1	-2.74% [at 42.5 µM]	
CC(C)=CCOC(=O)c1ccccc1	1.63%	
C1CCN2C[C@@H]3C[C@@H](CN4CCCC[C@@H]34)[C@H]2C1	3.95% [at 42.5 µM]	
O=C(O)c1cc(N=Nc2ccc([N+](=O)[O-])cc2)ccc1O		26.8 µM (active)
O=C(NCCO[N+](=O)[O-])c1cccnc1	-5.46% [at 42.5 µM]	
COc1ccc(C(=O)c2ccc(OC)cc2O)c(O)c1	13.5%	
O=S(O)(O)=S	-0.897% [at 8.39 µM]	
Nc1nc2c(ncn2CCC(CO)CO)c(=O)[nH]1	1.31% [at 42.5 µM]	
Nc1ccc(NC(=O)c2ccc(N)cc2)cc1	1.55%	
N#Cc1c(F)cccc1F	0.998%	
COc1ccc(CN(CCN(C)C)c2ncccn2)cc1	1.26% [at 42.5 µM]	
CN1CCN(C2=Nc3cc(F)ccc3Cc3ccccc32)CC1	-0.222% [at 42.5 µM]	
NC[C@H]1O[C@H](O[C@H]2[C@H](O[C@@H]3O[C@H](CO)[C@@H](O)[C@H]3O)C(O)[C@H](N)C[C@@H]2N)[C@H](N)[C@@H](O)[C@@H]1O (stereo not given in full)	-6.49% [at 8.39 µM]	
S=C1NC=NC2N=CNC12 (stereo not given)	-0.995%	
CCCCCCCC/C=C\CCCCCCCCCCCC(=O)O	-0.528%	
CC(N)CCCC(C)(C)O (stereo not given)	2.34% [at 42.5 µM]	
CC/C=C(\C)C=O	-4.89%	
COCCO	-6.38%	
CCCCC/C=C/CC1CC(=O)OC1=O (stereo not given)	5.24%	
C[C@H](CCC(=O)NCC(=O)O)[C@H]1CC[C@H]2[C@@H]3[C@H](O)C[C@@H]4C[C@H](O)CC[C@]4(C)[C@H]3C[C@H](O)[C@]12C	4.31%	

Structure (SMILES)	activity change, negative = cytotoxicity	Potency
CCc1cccc(CC)c1NC(=O)CN(CC(=O)O)CC(=O)O	2.81% [at 42.5 µM]	
CC(C)=CCC/C(C)=C/CC/C(C)=C/C(=O)OCC(=O)[C@@]1(O)CC[C@H]2[C@@H]3CCC4=CC(=O)C=C[C@]4(C)[C@H]3[C@@H](O)C[C@@]21C		6.68 µM (active)
COc1cc2c(cc1OC)C(C(C(=O)N(CCc1ccc(OC)c(OC)c1OC)CCc1ccc(OC)c(OC)c1OC)c1ccccc1)=NCC2 (stereo not given)	2.08% [at 42.5 µM]	
CCCCCCc1ccc(N)cc1	-14.4%	
NCc1ccco1	3.09%	
NC(=O)C1(N2CCCCC2)CCN(CCCC(=O)c2ccc(F)cc2)CC1	-6.09% [at 42.5 µM]	
O=C(O)c1cn(C2CC2)c2cc(Cl)c(F)cc2c1=O	1.01% [at 42.5 µM]	
CN1CCN(C2=Nc3ccccc3Sc3ccc(Cl)cc32)CC1	2.81% [at 42.5 µM]	
C/C=C/C=C/COC(=O)C(C)C	-5.03%	
CCN(CCO)CCCC(C)Nc1ccnc2cc(Cl)ccc12 (stereo not given)	-14.6% [at 8.39 µM]	
CCS(=O)(=O)CCn1c([N+](=O)[O-])cnc1C	-4.16% [at 42.5 µM]	
Cc1cccc(N(C)C(=S)Oc2ccc3c(c2)CCC3)c1	26.3% [at 42.5 µM]	
CCCC[P+](C)(CCCC)CCCC	-1.01%	
CC(C)=CCC/C(C)=C/C=N/O	-2.68%	
O=C1OC(=O)C2CCCCC12 (stereo not given)	0.577%	
CC(C)(C)C(=O)NCCCC(=O)O	-0.77% [at 42.5 µM]	
CC(=O)NC(=O)c1ccccc1O	3.41% [at 42.5 µM]	
O=C(Cn1ccnc1[N+](=O)[O-])NCCO	-12.3% [at 42.5 µM]	
O=C(OCC(O)CO)c1ccccc1Nc1ccnc2c(C(F)(F)F)cccc12 (stereo not given)	1.73% [at 42.5 µM]	
CCC(C)c1cc([N+](=O)[O-])cc([N+](=O)[O-])c1OC(=O)OC(C)C (stereo not given)		38.6 µM (active)
